Experiment in all cases: DAPPL (digital affinity profiling via proximity ligation, sequencing); 10 mM Tris-HCl pH 7.5, 50 mM NaCl, 1 mM DTT, 4% glycerol, room temperature, 30 min; GST-TFs on glutathione beads, 16-mer random dsDNA library, 0.1% formaldehyde crosslink after washing; high values mean tight binding
In one experiment the target is T1, FEV (Homo sapiens, UniProt Q99581 1-238).
T1 sequence: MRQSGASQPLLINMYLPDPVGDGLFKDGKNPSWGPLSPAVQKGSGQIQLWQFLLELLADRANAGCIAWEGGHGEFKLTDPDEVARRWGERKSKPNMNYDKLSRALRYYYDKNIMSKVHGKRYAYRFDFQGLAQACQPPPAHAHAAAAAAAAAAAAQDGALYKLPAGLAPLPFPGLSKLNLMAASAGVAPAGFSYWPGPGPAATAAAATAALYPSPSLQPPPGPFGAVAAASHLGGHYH
Conditions: protein: recombinant; tags: N-terminal GST; dsDNA, one strand shown. In a few lines:
(§1)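 A tag-only sample was pooled with DNA-barcoded human transcription factors that had been expressed in yeast as GST fusions and captured on glutathione beads. The pools were incubated for 30 min at room temperature with 200 nmole of a random double-stranded 16-mer DNA library in Tris/NaCl/DTT/glycerol buffer, then washed, crosslinked with 0.1% formaldehyde, proximity-ligated (BsaI/T4 ligase, 1 h, 37 °C), PCR-amplified and sequenced on an Illumina NextSeq500. Binding signal is each hexamer's read frequency for a factor divided by its frequency for the tag-only sample.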

The target of a further experiment is ETV5 (Homo sapiens, UniProt P41161 1-510). Conditions: protein: recombinant; tags: N-terminal GST; dsDNA, one strand shown. A digest of the protocol:
as §1

The next experiment deals with HSF1 (Homo sapiens, UniProt Q00613 1-529). Conditions: protein: recombinant; tags: N-terminal GST; chain copies: 3; dsDNA, one strand shown. A digest of the protocol:
as §1

The next experiment deals with T2, SPIC (Homo sapiens, UniProt Q8N5J4 1-248).
T2 sequence: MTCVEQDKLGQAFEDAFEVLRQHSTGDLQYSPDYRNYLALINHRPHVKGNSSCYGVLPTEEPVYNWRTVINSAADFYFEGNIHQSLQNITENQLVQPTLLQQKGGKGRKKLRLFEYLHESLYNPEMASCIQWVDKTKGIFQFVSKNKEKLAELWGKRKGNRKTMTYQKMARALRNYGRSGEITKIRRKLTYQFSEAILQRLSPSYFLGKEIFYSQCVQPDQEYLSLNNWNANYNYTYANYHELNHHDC
Conditions: protein: recombinant; tags: N-terminal GST; dsDNA, one strand shown. In a few lines: as §1

In a further experiment the target is ELF4 (Homo sapiens, UniProt Q99607 1-663). Conditions: protein: recombinant; tags: N-terminal GST; dsDNA, one strand shown. A digest of the protocol:
as §1

A further experiment addresses T3, ELK4 (Homo sapiens, UniProt P28324-2 1-405).
T3 sequence: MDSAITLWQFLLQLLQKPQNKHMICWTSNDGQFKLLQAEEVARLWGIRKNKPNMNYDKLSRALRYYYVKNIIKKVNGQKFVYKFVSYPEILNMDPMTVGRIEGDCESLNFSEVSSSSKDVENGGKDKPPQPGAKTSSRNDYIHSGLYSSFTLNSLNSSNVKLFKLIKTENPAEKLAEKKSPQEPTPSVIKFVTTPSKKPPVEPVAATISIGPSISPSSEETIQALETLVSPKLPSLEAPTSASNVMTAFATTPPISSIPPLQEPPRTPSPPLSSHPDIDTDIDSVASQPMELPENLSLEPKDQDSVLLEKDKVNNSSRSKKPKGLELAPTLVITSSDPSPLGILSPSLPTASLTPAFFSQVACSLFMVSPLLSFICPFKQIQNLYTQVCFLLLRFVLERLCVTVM
Conditions: protein: recombinant; tags: N-terminal GST; dsDNA, one strand shown. In a few lines: as §1

In the next experiment the target is T4, ETV2 (Homo sapiens, UniProt O00321 1-342).
T4 sequence: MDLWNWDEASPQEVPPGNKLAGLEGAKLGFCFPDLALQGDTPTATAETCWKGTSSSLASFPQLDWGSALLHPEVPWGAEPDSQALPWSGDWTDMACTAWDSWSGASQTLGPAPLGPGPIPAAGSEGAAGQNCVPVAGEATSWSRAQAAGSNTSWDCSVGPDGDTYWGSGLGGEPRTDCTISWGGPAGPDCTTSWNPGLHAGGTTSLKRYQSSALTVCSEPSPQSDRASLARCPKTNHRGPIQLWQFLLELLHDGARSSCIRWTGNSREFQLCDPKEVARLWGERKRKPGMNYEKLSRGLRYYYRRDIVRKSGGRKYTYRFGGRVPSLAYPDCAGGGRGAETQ
Conditions: protein: recombinant; tags: N-terminal GST; dsDNA, one strand shown. In a few lines: as §1

For another experiment, the target named is T5, ELF3 (Homo sapiens, UniProt P78545 1-371).
T5 sequence: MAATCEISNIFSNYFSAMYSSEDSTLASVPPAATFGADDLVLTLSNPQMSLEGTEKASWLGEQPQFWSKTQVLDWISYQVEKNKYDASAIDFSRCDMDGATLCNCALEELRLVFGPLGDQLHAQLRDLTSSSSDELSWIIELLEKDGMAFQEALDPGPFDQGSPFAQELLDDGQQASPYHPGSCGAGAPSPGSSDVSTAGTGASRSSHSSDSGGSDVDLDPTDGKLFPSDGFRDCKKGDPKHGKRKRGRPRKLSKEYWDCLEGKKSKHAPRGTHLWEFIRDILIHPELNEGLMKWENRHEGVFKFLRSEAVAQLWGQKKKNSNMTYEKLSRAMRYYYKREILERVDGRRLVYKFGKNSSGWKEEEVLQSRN
Conditions: protein: recombinant; tags: N-terminal GST; dsDNA, one strand shown. In a few lines: as §1

The next experiment concerns the target CRX (Homo sapiens, UniProt O43186 1-299). Conditions: protein: recombinant; tags: N-terminal GST; dsDNA, one strand shown. A digest of the protocol: as §1
A further experiment deals with ETV1 (Homo sapiens, UniProt P50549 1-477). Conditions: protein: recombinant; tags: N-terminal GST; dsDNA, one strand shown. In a few lines:
as §1

Another experiment has as its target T6, ERF (Homo sapiens, UniProt P50548 1-548).
T6 sequence: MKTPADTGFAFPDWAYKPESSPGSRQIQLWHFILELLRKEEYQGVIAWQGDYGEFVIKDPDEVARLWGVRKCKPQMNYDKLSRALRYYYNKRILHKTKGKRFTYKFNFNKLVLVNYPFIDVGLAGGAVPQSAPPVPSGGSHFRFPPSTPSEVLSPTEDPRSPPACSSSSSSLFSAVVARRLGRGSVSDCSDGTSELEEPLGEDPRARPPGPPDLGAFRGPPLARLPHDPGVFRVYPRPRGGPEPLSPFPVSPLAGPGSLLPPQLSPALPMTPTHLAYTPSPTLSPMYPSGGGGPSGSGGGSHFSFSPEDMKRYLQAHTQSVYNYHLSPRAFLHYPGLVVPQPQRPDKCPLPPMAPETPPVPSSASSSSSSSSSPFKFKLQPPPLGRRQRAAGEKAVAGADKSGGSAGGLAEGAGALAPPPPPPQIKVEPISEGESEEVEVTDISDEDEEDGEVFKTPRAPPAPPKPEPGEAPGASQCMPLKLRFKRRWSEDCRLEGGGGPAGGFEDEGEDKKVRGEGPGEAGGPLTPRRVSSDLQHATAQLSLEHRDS
Conditions: protein: recombinant; tags: N-terminal GST; dsDNA, one strand shown. A digest of the protocol: as §1

Another experiment addresses T7, ETV3L (Homo sapiens, UniProt Q6ZN32 1-361).
T7 sequence: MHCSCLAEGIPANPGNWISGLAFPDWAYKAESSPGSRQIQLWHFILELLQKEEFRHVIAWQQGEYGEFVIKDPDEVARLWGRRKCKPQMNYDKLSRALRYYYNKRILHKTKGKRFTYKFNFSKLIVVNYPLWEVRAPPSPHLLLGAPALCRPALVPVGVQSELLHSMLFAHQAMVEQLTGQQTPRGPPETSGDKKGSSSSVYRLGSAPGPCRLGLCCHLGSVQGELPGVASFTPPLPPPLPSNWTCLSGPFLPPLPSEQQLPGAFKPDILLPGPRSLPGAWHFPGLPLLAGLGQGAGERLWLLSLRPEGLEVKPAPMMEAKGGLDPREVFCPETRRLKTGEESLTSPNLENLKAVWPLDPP
Conditions: protein: recombinant; tags: N-terminal GST; dsDNA, one strand shown. In a few lines: as §1

The target of the next experiment is T8, ETS2 (Homo sapiens, UniProt P15036 1-469).
T8 sequence: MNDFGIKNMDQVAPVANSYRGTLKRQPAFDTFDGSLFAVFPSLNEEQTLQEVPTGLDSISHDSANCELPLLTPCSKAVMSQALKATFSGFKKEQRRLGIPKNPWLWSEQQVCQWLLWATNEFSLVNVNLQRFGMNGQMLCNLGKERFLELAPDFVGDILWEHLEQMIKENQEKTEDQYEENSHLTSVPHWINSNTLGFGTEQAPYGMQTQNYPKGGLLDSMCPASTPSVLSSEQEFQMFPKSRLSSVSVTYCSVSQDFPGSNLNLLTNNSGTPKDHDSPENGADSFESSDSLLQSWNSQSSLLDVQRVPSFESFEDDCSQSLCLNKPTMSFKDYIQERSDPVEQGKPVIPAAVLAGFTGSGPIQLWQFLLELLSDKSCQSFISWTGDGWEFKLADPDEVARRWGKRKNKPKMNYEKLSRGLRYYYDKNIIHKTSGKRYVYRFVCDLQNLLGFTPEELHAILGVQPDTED
Conditions: protein: recombinant; tags: N-terminal GST; dsDNA, one strand shown. In a few lines: as §1

A further experiment deals with T9, SPDEF (Homo sapiens, UniProt O95238 1-335).
T9 sequence: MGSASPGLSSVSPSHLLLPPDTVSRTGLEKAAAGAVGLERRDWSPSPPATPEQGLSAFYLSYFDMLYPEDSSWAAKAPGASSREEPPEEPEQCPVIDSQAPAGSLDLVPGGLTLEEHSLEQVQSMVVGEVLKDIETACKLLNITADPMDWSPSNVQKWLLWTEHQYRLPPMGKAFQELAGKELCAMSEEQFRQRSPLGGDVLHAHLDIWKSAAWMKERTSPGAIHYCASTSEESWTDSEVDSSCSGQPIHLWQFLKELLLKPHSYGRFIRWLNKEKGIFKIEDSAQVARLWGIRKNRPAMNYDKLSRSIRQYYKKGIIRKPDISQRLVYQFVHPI
Conditions: protein: recombinant; tags: N-terminal GST; dsDNA, one strand shown. A digest of the protocol: as §1

The target of a further experiment is T10, ETV7 (Homo sapiens, UniProt Q9Y603 1-341).
T10 sequence: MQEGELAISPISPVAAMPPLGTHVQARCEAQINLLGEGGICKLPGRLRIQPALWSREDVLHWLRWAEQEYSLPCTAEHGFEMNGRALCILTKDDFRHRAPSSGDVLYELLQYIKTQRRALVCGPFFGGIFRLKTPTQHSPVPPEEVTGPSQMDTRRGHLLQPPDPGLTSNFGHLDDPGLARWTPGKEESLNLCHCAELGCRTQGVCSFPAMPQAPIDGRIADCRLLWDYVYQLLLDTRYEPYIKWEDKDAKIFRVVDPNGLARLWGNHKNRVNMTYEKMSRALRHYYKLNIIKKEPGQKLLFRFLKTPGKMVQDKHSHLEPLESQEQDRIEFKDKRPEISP
Conditions: protein: recombinant; tags: N-terminal GST; dsDNA, one strand shown. A digest of the protocol:
as §1

For another experiment, the target named is T11, ELF5 (Homo sapiens, UniProt Q9UKW6-2 1-255).
T11 sequence: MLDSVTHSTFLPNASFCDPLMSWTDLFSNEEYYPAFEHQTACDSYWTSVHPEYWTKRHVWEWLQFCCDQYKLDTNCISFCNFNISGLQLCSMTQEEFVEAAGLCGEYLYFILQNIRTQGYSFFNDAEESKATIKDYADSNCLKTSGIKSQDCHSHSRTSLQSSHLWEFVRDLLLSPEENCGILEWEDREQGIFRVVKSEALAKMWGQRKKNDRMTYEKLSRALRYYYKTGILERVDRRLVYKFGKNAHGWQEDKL
Conditions: protein: recombinant; tags: N-terminal GST; dsDNA, one strand shown. In a few lines:
as §1

For another experiment, the target named is T12, ETV3 (Homo sapiens, UniProt P41162-2 1-143).
T12 sequence: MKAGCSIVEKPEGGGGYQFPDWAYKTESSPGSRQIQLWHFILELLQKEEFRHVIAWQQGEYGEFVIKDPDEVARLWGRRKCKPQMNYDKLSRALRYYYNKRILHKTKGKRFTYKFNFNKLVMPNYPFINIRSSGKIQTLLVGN
Conditions: protein: recombinant; tags: N-terminal GST; dsDNA, one strand shown. A digest of the protocol:
as §1

The target of a further experiment is ETV6 (Homo sapiens, UniProt P41212 1-452). Conditions: protein: recombinant; tags: N-terminal GST; dsDNA, one strand shown. A digest of the protocol:
as §1

Sequence of ELF4 (Q99607 whole entry): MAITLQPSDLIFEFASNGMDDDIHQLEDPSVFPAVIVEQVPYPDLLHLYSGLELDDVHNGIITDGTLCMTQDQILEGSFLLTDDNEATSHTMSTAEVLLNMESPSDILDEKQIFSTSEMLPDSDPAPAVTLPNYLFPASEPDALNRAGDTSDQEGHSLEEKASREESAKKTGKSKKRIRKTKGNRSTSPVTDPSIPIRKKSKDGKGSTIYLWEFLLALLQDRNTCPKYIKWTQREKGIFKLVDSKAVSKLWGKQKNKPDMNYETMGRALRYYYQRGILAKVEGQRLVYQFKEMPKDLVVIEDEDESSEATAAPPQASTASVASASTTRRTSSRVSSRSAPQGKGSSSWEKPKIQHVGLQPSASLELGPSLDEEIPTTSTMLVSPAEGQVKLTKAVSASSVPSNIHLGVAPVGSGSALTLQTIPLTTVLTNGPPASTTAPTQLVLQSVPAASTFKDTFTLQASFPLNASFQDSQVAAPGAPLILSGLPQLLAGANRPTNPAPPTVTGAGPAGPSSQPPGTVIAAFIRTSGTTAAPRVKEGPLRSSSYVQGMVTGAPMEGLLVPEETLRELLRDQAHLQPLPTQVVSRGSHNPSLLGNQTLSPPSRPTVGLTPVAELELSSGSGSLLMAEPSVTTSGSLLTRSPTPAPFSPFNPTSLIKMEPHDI
Sequence of ETV6 (P41212 whole entry): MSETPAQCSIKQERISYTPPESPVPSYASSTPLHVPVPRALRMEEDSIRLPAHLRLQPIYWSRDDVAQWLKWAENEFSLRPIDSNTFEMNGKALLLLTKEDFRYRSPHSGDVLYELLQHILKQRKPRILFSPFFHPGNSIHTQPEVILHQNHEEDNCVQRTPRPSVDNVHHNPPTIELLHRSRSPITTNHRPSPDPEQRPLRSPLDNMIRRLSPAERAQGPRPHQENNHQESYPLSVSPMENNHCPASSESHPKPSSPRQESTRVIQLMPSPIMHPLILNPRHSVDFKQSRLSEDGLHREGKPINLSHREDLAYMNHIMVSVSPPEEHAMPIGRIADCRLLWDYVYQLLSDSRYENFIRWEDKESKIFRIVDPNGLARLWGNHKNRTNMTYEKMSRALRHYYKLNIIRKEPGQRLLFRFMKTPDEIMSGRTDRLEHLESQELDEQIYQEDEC
Sequence of CRX (O43186 whole entry): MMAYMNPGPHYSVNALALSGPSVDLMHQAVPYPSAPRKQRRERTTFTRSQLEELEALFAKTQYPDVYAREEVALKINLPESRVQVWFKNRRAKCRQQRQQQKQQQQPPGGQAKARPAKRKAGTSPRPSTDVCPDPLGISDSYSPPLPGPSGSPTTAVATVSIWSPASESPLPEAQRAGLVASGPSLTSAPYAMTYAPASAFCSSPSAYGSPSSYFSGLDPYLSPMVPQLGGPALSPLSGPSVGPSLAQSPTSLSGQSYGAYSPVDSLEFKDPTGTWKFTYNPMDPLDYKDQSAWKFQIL
Sequence of ETV1 (P50549 whole entry): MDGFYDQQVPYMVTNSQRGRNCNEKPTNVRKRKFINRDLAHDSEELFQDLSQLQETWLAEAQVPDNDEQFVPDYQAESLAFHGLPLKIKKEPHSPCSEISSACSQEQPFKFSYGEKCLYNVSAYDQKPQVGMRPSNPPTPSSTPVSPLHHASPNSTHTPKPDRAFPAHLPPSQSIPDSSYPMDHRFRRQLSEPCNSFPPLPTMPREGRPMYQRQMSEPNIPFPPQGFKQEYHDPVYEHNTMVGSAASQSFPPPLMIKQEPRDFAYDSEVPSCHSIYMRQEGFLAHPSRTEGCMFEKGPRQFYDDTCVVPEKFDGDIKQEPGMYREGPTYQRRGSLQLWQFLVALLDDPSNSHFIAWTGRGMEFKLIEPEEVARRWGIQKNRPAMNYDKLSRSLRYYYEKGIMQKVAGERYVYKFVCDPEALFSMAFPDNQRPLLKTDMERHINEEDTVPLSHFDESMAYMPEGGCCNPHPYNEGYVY
Sequence of HSF1 (Q00613 whole entry): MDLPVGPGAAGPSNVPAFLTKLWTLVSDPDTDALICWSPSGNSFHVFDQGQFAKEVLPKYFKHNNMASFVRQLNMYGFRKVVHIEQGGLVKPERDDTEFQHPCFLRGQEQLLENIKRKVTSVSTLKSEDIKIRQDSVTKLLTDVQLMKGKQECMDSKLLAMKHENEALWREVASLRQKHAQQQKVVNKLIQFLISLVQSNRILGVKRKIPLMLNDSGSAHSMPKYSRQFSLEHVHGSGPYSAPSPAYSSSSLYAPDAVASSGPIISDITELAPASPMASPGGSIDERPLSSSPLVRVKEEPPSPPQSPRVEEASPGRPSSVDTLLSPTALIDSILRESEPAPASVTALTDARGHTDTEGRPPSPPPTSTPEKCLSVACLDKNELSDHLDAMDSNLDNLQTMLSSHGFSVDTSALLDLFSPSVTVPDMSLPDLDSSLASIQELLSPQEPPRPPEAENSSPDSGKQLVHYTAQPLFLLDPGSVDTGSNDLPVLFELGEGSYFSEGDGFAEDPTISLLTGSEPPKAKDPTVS
Sequence of ETV5 (P41161 whole entry): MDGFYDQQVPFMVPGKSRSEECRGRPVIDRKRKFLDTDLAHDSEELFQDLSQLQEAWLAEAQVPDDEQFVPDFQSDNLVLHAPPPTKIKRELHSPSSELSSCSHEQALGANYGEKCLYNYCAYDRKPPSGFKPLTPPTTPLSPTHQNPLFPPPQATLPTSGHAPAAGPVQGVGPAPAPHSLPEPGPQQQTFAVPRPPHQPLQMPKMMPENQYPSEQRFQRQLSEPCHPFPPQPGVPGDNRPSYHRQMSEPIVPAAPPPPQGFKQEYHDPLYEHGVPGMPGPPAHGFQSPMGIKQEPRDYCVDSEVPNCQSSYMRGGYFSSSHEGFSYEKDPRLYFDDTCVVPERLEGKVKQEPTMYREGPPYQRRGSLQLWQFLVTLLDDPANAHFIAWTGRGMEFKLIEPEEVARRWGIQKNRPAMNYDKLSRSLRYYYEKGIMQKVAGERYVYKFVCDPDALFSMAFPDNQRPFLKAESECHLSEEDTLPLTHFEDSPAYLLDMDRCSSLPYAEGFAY

For the sequence TACTCT, the binding signal is 1.33 fold enrichment (6-mer frequency, TF over GST control) with FEV; 1.45 fold enrichment (6-mer frequency, TF over GST control) with ETV5; 1.37 fold enrichment (6-mer frequency, TF over GST control) with HSF1; 1.28 fold enrichment (6-mer frequency, TF over GST control) with SPIC; 1.42 fold enrichment (6-mer frequency, TF over GST control) with ELF4; 1.44 fold enrichment (6-mer frequency, TF over GST control) with ELK4. The binding signal with ETV2 was 1.43 fold enrichment (6-mer frequency, TF over GST control); with ELF3, 1.49 fold enrichment (6-mer frequency, TF over GST control); in the experiment with CRX it was 1.6 fold enrichment (6-mer frequency, TF over GST control); with ETV1 it was 1.47 fold enrichment (6-mer frequency, TF over GST control); in the experiment with ERF, 1.46 fold enrichment (6-mer frequency, TF over GST control); in the experiment with ETV3L it was 1.37 fold enrichment (6-mer frequency, TF over GST control). The binding signal with ETS2 was 1.3 fold enrichment (6-mer frequency, TF over GST control); in the experiment with SPDEF, 1.39 fold enrichment (6-mer frequency, TF over GST control); with ETV7, 1.33 fold enrichment (6-mer frequency, TF over GST control); with ELF5 it was 1.38 fold enrichment (6-mer frequency, TF over GST control); with ETV3 it was 1.39 fold enrichment (6-mer frequency, TF over GST control); in the experiment with ETV6 it was 1.39 fold enrichment (6-mer frequency, TF over GST control).

These data come from article PMC7862700, “An all-to-all approach to the identification of sequence-specific readers for epigenetic DNA modifications on cytosine”.
